This is a sample that favours compounds with a hit; in the whole collection about 4.3% have one here.
GRIN3A LBD mod: binders of NR3A ligand-binding domain, primary screen, biophysical, differential scanning fluorimetry, uHTS; Glutamate receptor ionotropic, NMDA 3A (GRIN3A) ligand-binding domain; NR3A LBD differential scanning fluorimetry, Tm shift; 0% = protein alone, 100% = glycine-bound protein; Tm shift relative to glycine control, % at 25 µM; 340,000 tested, 2.5% active;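 active = melting temperature shift of at least 10% of the positive control shift, at one fixed dose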
FAS TE block: FAS thioesterase domain inhibitors, primary screen, biochemical, fluorescence intensity, uHTS. recombinant FAS-TE, OMFH fluorogenic substrate, fluorescence endpoint. inhibition, % at 15 µM. 360,000 tested, 0.67% active;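 active = compounds whose normalised, plate-corrected inhibition of enzyme fluorescence in the single-dose primary screen is 50% or more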
rCAG binder: binders of r(CAG) RNA repeats, primary screen, biochemical, fluorescence; 370,000 tested, 1.3% active; r(CAG) RNA repeat, TO-PRO-1 dye displacement fluorescence; inhibition, % at 3 µM;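 active = inhibition above the plate cutoff, the mean of all test compounds on that plate plus 3 SD, cut at about 35% in these data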;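 also: higher means more dye released from RNA so lower well fluorescence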
NadD inh: inhibitors of S. aureus NadD, primary screen, biochemical, colorimetric, uHTS; Nicotinate-nucleotide adenylyltransferase NadD (Staphylococcus aureus N315); purified NadD enzyme, colorimetric absorbance read-out; inhibition, % at 20 µM; 360,000 tested, 0.78% active; AID 602399, 2012; in the data active = inhibition above about 26%
NadD inh conf: inhibitors of S. aureus NadD, confirmation, biochemical, colorimetric, single concentration; shares compounds with NadD inh; purified S. aureus NadD, colorimetric enzyme assay; inhibition, % at 20 µM; 2,000 tested, 13% active; AID 624309, 2012; in the data active = inhibition mostly above about 42%, no sharp cut-off; inactive = mostly below about 42%
Numbers stand for hits; 0 = inactive; - = no result shown.

SMILES	GRIN3A LBD mod	FAS TE block	rCAG binder	NadD inh	NadD inh conf
O=c1cc(CN2CCN(S(=O)(=O)c3cccc(Cl)c3)CC2)c2ccc(O)cc2o1	0	0	0	35.0	0
O=C(O)c1ccccc1/C=N/Nc1ccc(S(=O)(=O)N2CCCC2)cc1[N+](=O)[O-]	0	0	0	0	-
C=CCN(CC#Cc1ccccc1)Cc1ccc(OC)cc1OC	-	-	0	-	-
COc1ccc(N(CC(=O)Nc2cc(C)ccc2OC)S(=O)(=O)c2c(C)noc2C)cc1	0	0	0	0	-
COc1ccc(-c2nn(-c3ccccc3)cc2/C=N/NC(=O)c2ccc(Br)o2)cc1	0	0	0	0	-
Cc1ccc(CNC(=O)c2ccc(N3CCC4(CC3)CC(c3ccccc3)=NO4)c(NC(=O)c3ccc(Br)cc3)c2)cc1	0	0	0	36	0
O=C(Cn1nnc(-c2ccncc2)n1)Nc1ccc(F)cc1F	-	-	0	-	-
Cc1ccc(Cn2c(C(C)Nc3nc(-c4ccc(Cl)c([N+](=O)[O-])c4)cs3)nc3cc(C(F)(F)F)ccc32)cc1 (configuration not stated)	14.3	0	0	37.5	0
Cc1cc(C)cc(OC[C@@H](O)CN2CCC(C(O)(c3ccccc3)c3ccccc3)CC2)c1	-	-	0	-	-
O=C(OCc1cn(Cc2ccc(F)cc2)nn1)N1CCCC1	-	-	0	-	-
CC(C)(C)C(=O)NC(=S)Nc1ccc(S(=O)(=O)Nc2nccs2)cc1	0	0	0	0	-
O=C(Cc1cn2ccsc2n1)NCc1ccccc1	0	0	0	0	-
Nc1c(Cl)cc(-c2csc(N3CCCC3c3nc4cc(Cl)c(N5CCCCC5)cc4n3CCCO)n2)cc1Cl (configuration not stated)	0	0	0	31.6	0
O=C(Nc1ccccc1)c1nc[nH]c1C(=O)NCCCCCCNC(=O)c1[nH]cnc1C(=O)Nc1ccccc1	14	0	0	32	0
COc1ccc(OCc2nc(N)nc(Nc3ccccc3)n2)cc1	0	0	0	0	-
CCn1c2ccccc2c2cc(/C=N/n3c(-c4cc(C)[nH]n4)n[nH]c3=S)ccc21	0	0	0	62	63
COc1cc(C#Cc2c(-c3cncn3C)n(C)c3ccc(-c4cnc(N5CCOCC5)nc4)cc23)cc(OC)c1	0	0	0	45.1	0
Cc1cc(N2CCN(C(=O)OC(C)(C)C)C[C@H]2C)ccc1N1CC[C@@H](O)C1	-	-	0	-	-
COc1ccc(C)cc1-n1c(SCC(=O)Nc2cc(C)on2)nc2sc(C)c(C)c2c1=O	0	0	0	36.5	0
COC(=O)CC1(c2cccc3ccccc23)C(=O)c2ccccc2C1=O	0	0	0	0	-
COCCn1c(C)cc(C2=NNC(=Nc3ccc(Cl)cc3Cl)SC2)c1C	0	0	0	36	0
COc1ccc(-c2cc(CNc3nc(NC(C)C)nc4cc(-c5ccccc5)sc34)on2)cc1	-	0	0	34.3	0
CC(=O)c1ccc(NC(=O)COC(=O)c2c3c(nc4ccccc24)/C(=C\c2cccs2)CCC3)cc1	0	0	0	27	0
Cc1ccc(-n2c(SCC(=O)Nc3ccc4cn[nH]c4c3)nnc2-c2ccccc2)cc1	-	-	0	-	-
COc1cc(C(=O)NC2CCCCN(Cc3cccc(C(F)(F)F)c3)C2=O)cc(OC)c1OC (configuration not stated)	-	-	0	-	-
SMILES	GRIN3A LBD mod	FAS TE block	rCAG binder	NadD inh	NadD inh conf
O=C1Cc2c(-c3ccccc3)cc(-c3cccc(Cl)c3)nc2-c2ccccc2N1	0	0	0	37.1	0
O=C(Nc1ncc(Cc2ccc(C(F)(F)F)cc2)s1)c1ccc(-c2cccc([N+](=O)[O-])c2)o1	0	0	0	0	-
CC(=O)c1cccc(S(=O)(=O)N2CCCC(c3nc4c(nnn4Cc4cccc(Cl)c4)c(=O)[nH]3)C2)c1 (configuration not stated)	0	0	0	46	0
Cc1nc2ccc(S(=O)(=O)NCC(=O)N(C)Cc3ccc(F)cc3)cc2s1	-	-	0	-	-
CCN1CCCCC(NC(=O)c2ccc(F)cc2)C1=O (configuration not stated)	-	-	0	-	-
O=c1cc(-c2ccccc2)oc2cc(O)ccc12	0	0	0	0	-
Cc1cc(O)c(C(=O)/C=C/c2cccc([N+](=O)[O-])c2)c(=O)o1	0	0	0	35	0
Cc1ccc(-n2c(SCC(=O)Nc3ccc(OCc4ccccc4)cc3)nnc2-c2ccccc2)cc1	-	-	0	-	-
O=C(CCc1ccccc1)N[C@H]1[C@H](OCc2ccccc2)CCC[C@@]12C(=O)N(Cc1ccccc1)c1ccc(-c3cnccn3)cc12	-	-	0	-	-
Cc1cc(O)c(-c2n[nH]c3c2C(c2cccc(O)c2)N(Cc2cccnc2)C3=O)cc1Cl (configuration not stated)	0	0	0	46	0
Cc1ccc(C(=O)/C=C/c2ccc(-c3ccc(C)cc3)o2)cc1	0	0	0	34.4	0
CN(C)c1ccc(/C=N\NC(=S)SCN2C(=O)C3CCC(C)(C2=O)C3(C)C)cc1 (configuration not stated)	0	0	0	29	0
O=C(OC12CCCN(C1)/C(=C/c1ccccc1)C2)c1ccc(Cl)cc1 (configuration not stated)	-	-	0	-	-
COc1ccc(NC(=O)c2cccc(N3C(=O)c4ccc(C(=O)Nc5ccc(OC)c(O)c5)cc4C3=O)c2)cc1O	0	0	0	44	0
CCCNC(=O)c1oc2ccc3c(c2c1C)C=CC(C)(C)O3	0	0	0	0	-
Cc1csc(NC(=O)c2ccc(COc3ccc(Cl)c(Cl)c3)o2)n1	-	-	0	-	-
O=C(Nc1nc(-c2cccc3ccccc23)cs1)c1ccc2c(c1)S(=O)(=O)c1ccccc1C2=O	0	0	0	0	-
Cn1c(=O)c2cc(S(=O)(=O)N3CCN(CCO)CC3)ccc2n(C)c1=O	-	-	0	-	-
CC(=O)CC1c2cc(F)ccc2C=C(c2ccsc2)N1c1ccc(C#Cc2cncn2C)cc1 (configuration not stated)	-	0	0	42	0
CN(CCO)c1ccc2c(c1)Oc1ccccc1CN(Cc1cn(Cc3ccc(C(F)(F)F)cc3)nn1)S2(=O)=O	-	-	0	-	-
Cc1ccc(-c2csc(/C=C3\SC(C)C(=O)N3CC(=O)Nc3ccccc3F)n2)cc1 (configuration not stated)	0	0	0	32	0
CCn1c(SCC(=O)Nc2nc(-c3ccc(C)cc3)cs2)nnc1-c1ccccc1O	0	0	0	37.4	43.1
COC(=O)[C@]12C[C@H](CC(=O)NCC34CC5CC(CC(C5)C3)C4)C(=O)N(Cc3cccc4ccccc34)C1=C[C@H](C1CCCC1)O[C@@H]2C	-	-	0	-	-
